High-throughput results deposited in PubChem by National Center for Advancing Translational Sciences (NCATS).
Only some compounds are listed: those with a hit (about 0.87% of all), similar ones and a draw of the others.
Coupling enz – qHTS Assay for Inhibitors of Fructose-1,6-bisphosphate Aldolase from Giardia Lamblia: Coupling assay counterscreen; coupling enzyme system counterscreen, AmpLite Red fluorescence; activity change, negative = inhibition, % at 58.2 µM, hits read low; 290,000 tested, 0.67% active; AID 2472, 2010; in the data active = activity change below about -30%
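Fluorescence at 525 nm excitation and 598 nm emission measured inhibition of the coupled detection system without aldolase. Compounds (at 57.5 uM final) were preincubated 10 min at room temperature with coupling enzyme reagent before a 20 min substrate/AmpLite Red step.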
EPAC2 antagonist – qHTS for Antagonist of cAMP-regulated guanine nucleotide exchange factor 2 (EPAC2): primary screen; Rap guanine nucleotide exchange factor 4 (Homo sapiens), Q8WZA2; EPAC2 GEF exchange of Rap1B-BODIPY-GDP, fluorescence; Potency, µM (highest dose often 114 µM), usual class: inhibitors; 360,000 tested, 0.18% active; also: nearly all actives have a fitted effect of over 45% in size
Target sequence (Q8WZA2 whole entry, looked up): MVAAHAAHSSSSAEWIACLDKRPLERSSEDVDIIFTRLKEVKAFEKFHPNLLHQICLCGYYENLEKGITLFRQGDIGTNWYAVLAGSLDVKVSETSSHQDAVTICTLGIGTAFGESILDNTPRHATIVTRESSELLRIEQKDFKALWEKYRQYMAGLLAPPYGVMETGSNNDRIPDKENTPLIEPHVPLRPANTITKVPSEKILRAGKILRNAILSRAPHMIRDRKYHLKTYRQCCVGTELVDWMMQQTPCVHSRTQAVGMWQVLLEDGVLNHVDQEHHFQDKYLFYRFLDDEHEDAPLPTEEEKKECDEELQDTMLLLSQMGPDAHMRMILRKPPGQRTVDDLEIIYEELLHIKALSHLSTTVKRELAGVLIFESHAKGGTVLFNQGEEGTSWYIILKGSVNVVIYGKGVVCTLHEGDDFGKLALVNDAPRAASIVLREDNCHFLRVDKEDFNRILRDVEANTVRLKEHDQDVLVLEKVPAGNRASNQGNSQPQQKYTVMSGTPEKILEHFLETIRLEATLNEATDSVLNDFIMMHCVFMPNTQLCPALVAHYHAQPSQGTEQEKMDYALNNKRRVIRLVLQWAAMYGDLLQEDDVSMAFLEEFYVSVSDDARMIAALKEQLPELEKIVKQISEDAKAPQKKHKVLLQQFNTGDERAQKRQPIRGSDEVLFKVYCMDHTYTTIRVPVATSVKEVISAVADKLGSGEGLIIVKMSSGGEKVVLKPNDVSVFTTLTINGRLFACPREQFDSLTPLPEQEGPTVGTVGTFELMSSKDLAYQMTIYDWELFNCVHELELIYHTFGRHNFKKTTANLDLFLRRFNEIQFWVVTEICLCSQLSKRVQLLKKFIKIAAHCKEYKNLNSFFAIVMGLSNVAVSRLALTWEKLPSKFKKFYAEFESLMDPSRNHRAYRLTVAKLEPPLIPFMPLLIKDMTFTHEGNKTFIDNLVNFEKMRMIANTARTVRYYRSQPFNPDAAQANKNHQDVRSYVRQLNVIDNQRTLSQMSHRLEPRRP
EPAC1 agonist – qHTS for Agonist of cAMP-regulated guanine nucleotide exchange factor 3 (EPAC1): primary screen; Rap guanine nucleotide exchange factor 3 (Homo sapiens), O95398; EPAC1 agonist qHTS, biochemical assay; response scale: 100% = response to 6.5 mM cAMP; Potency, µM (titrated, usually from 154 µM), usual class: activators; 360,000 tested, 0.073% active; also: nearly all actives have a fitted effect of over 60% in size
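Multi-concentration qHTS readout: loss of Rap1B-bound BODIPY-GDP fluorescence driven by 100 nM EPAC1 with excess GDP (50 uM), monitored kinetically at room temperature; agonist response expressed relative to 6.5 mM cAMP.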
EPAC2 ag – qHTS for Agonist of cAMP-regulated guanine nucleotide exchange factor 4 (EPAC2): primary screen; Rap guanine nucleotide exchange factor 4 (Homo sapiens), Q8WZA2; EPAC2 activation, biochemical qHTS; response scale: 100% = 6.5 mM cAMP response; Potency, µM (highest dose often 154 µM), actives largely listed as activators; 360,000 tested, 0.079% active; also: nearly all actives have a fitted effect of over 50% in size
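Exchange assay: 100 nM EPAC2 with 250 nM Rap1B-BODIPY-GDP and 50 uM GDP. Fluorescence (ex 480/em 540 nm) read every 5 min for 30 min at room temperature. Data normalized to 6.5 mM cAMP as agonist control.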
EPAC1 antagonist – qHTS for Antagonist of cAMP-regulated guanine nucleotide exchange factor 3 (EPAC1): primary screen; Potency, µM (series often up to 115 µM), most hits filed as inhibitors; 360,000 tested, 0.14% active; EPAC1 GEF assay, Rap1b-BODIPY-GDP exchange fluorescence; Rap guanine nucleotide exchange factor 3 (Homo sapiens), O95398; also: nearly all actives have a fitted effect of over 50% in size
USP1 inh – Inhibitors of USP1/UAF1: Primary Screen | Potency, µM (highest dose often 57.1 µM), actives largely listed as inhibitors | Ubiquitin carboxyl-terminal hydrolase 1 (Homo sapiens), O94782 | 390,000 tested, 0.23% active | recombinant USP1/UAF1, Ub-Rhodamine cleavage fluorescence; also: nearly all actives have a fitted effect of over 60% in size
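Step one: compound is pinned into 1nM USP1/UAF1 in HEPES pH 7.8 buffer with TCEP. Step two: 15 min room-temperature incubation. Step three: Ub-Rho (150nM final) starts cleavage, tracked by fluorescence over six one-minute reads.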
A number is an active result; 0 = inactive; ? = inconclusive; - = no result given; ! = not active in a repeat. Unless noted, calls follow the shape of the dose curve; as a rule, active = well fitted curve in the direction sought with a large enough effect; inconclusive = small, poorly fitted or top-dose-only effect, or another doubt; inactive = no such curve, though single readings can be large; an effect the other way counts as inactive or inconclusive.

SMILES	Coupling enz	EPAC2 antagonist	EPAC1 agonist	EPAC2 ag	EPAC1 antagonist	USP1 inh
COc1cccc(C(=O)N2CCN(c3ccc(N4CCOCC4)nn3)CC2)c1	-	0	0	0	0	0
CCO[C@H]1OC(C(=O)Nc2ccccc2)=C[C@@H](c2csc3ccccc23)[C@@H]1CCCO	0	0	0	0	0	0
O=S(=O)(O)c1cc(O)c(N=Nc2ccc(O)cc2O)c2ccccc12	-	45µM	0	0	79µM	?
O=S(=O)(c1ccccc1)N1CCN=C1SCc1ccccc1Cl	-40	0	0	0	0	0
CCC(=O)N1CCc2cc(Br)cc(S(=O)(=O)N3CCCC(C(=O)Nc4ccc(C(C)C)cc4)C3)c21 (stereo not given)	-	-	-	-	-	0
COC(=O)c1ccc(OC)c(CN2CCCN(Cc3ccc(F)cc3)S2(=O)=O)c1	-30.8	0	0	0	0	0
CCOC(=O)c1c(C)sc(-c2c(-c3ccc4c(c3)OCCO4)[nH]c3c2c(=O)n(C)c(=O)n3C)c1O	-	-	-	-	-	16µM
COc1cccc(C2CC(=O)N3CN(c4ccccc4F)CSC3=C2C#N)c1 (stereo not given)	0	?	0	0	0	0
O=C1NC(=S)S/C1=C\c1cc(Cl)cc(Cl)c1O	-	56µM	0	0	40µM	?
CCOC(=O)c1c(C)nc2c(c1-c1cc(OC)ccc1OC)C(=O)c1ccccc1-2	0	0	0	0	0	0
N#Cc1cccc(NC(=O)COC(=O)c2cc(S(=O)(=O)Nc3ccccc3Cl)ccc2O)c1	-	0	0	0	0	?
O=C(O)C1=C(C2CCCCC2)C(=O)c2ccccc21	-	0	0	0	0	0
O=c1[nH]c2c(s1)C(c1ccco1)C1C3CCC(C3)C1S2 (stereo not given)	-44	0	0	0	?	0
Cc1ccc(C2C(C#N)=C(N)SC(N)=C2C#N)cc1	0	0	0	0	0	?
CCOC(=O)C1=C(Cc2ccc(OC)cc2)C(=O)c2ccccc2C1=O	-56	0	?	?	0	?
Cc1ccsc1/C=N/NC(=O)CSCc1ccc(Cl)cc1	-34.3	0	0	0	0	0
O=C(O)c1ccccc1N/N=C/c1c(Sc2nnnn2-c2ccccc2)nc2ccccn2c1=O	0	0	?	0	0	0
CC1=C/C(=C(\c2cc(C)c(O)c(Br)c2)c2ccccc2S(=O)(=O)O)C=C(Br)C1=O	0	40µM	0	0	?	?
CCCCN1C(N)=NC[C@H]1Cc1ccc(O)cc1	0	0	0	0	0	0
OCCN1CCN(C(=S)c2ccc(Cl)c(Cl)c2)CC1	-32	0	0	0	0	0
Cc1ccc(NC(=O)COC(=O)Cn2c(C)csc2=O)c([N+](=O)[O-])c1	-	0	100µM	0	0	0
COc1cc(/C=C/C(=O)OCc2c(C)noc2C)ccc1OC(F)F	0	0	0	0	0	0
COc1ccc2c(C#N)c3ccccn3c2c1	-37	0	0	0	0	0
Cc1cccc(C(=O)N2CCCCC2CCN2CCCCC2)c1 (stereo not given)	-	-	-	-	-	0
CN(C(=S)Nc1cccnc1)c1ccc(O)cc1	-33.3	0	0	0	0	0
SMILES	Coupling enz	EPAC2 antagonist	EPAC1 agonist	EPAC2 ag	EPAC1 antagonist	USP1 inh
Cc1[nH][nH]c(=O)c1C(c1ccc(-c2ccccc2C(=O)O)o1)c1c(C)[nH][nH]c1=O	-47	0	0	0	0	?
CCOC(=O)c1cnc2ccc(OCC)cc2c1NCc1ccccc1	-44	0	0	0	0	0
COc1cc(C(=O)O/N=C2\C=CC(=O)C(C)=C2)cc(OC)c1OC	-82	0	0	0	0	0
O=C(NCc1ccco1)Nc1ccc2nsnc2c1	-38	0	0	0	0	0
Cc1nn(-c2ccccc2)c(N)c1C1(O)C(=O)N(C(C)C)c2ccccc21 (stereo not given)	0	0	0	0	0	0
Nc1ccc(C(=O)O)c(O)c1	0	0	0	0	0	0
Cc1ccc2c(c1)C(=C(C#N)C#N)C(=O)N2CCN1CCOCC1	-36	0	0	0	0	0
CC(C)NC[C@H](O)c1ccc(O)c(O)c1	-65.5!	0	0	0	0	?
Cc1cccc(NC(=O)CSCC(=O)N(C)CCOc2ccc(Cl)cc2)c1	-	0	50µM	0	0	0
O=[N+]([O-])c1ccccc1N=Nc1ccc(O)cc1O	-	0	0	0	?	?
Cc1csc(=O)n1CC(=O)OCC(=O)Nc1cc([N+](=O)[O-])ccc1Cl	-	0	0	0	0	0
COc1ccc(N2CCN(c3nc(NCCc4ccc(OC)c(OC)c4)nc(OC)n3)CC2)cc1	0	0	0	0	0	0
COc1ccc(/C=N/Nc2cc(N3CCCC3)nc(N3CCCC3)n2)cc1	-40	0	0	0	0	?
CCN1C(=O)N/C(=C/c2ccc(C)o2)C1=O	0	0	0	0	0	0
CCN1CCN(CCOCCOc2ccccc2-c2ccccc2)CC1	0	-	-	-	-	-
O=C1c2cccc3cccc(c23)C(=O)N1CCCSc1ncn[nH]1	0	0	0	0	0	0
O=C(C[n+]1ccc(/C=N/O)cc1)NCc1ccccc1	0	0	0	0	0	0
O=C1CSC(=S)N1/N=C/c1cc(Br)c(O)c(Br)c1	0	0	0	0	0	18µM
O=c1c(/C=N/Nc2ccccc2)c(Sc2nnnn2-c2ccccc2)nc2ccccn12	0	0	0	0	0	3.16µM
CCN(CC)C(=O)c1ccc2c(c1[N+](=O)[O-])C(=O)c1ccccc1C2=O	-42	-	-	-	-	-
CCOc1ccccc1N1CCN(C(=O)c2cc(-c3cc(OC)ccc3OC)nc3ccccc23)CC1	-	0	0	0	?	16µM
CC(=O)N1c2ccc(C)cc2C(c2ccccc2)CC1C (stereo not given)	0	0	0	0	0	0
Cc1ccsc1C(=O)OCc1nnc(-c2ccccc2)o1	-	0	0	0	0	0
